Source: PubChem BioAssay (NCI)
Compounds without any hit were thinned out: in the full panel of roughly 83,000, 20% have a hit.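 Growth was measured after 48 h exposure to one concentration of compound in 96-well plates. Values under 10 count as active.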 Activity calls are given as the source filed them.

These compounds were tested on HL-60(TB) leukemia (assay: NCI-60 one-dose screen, 48 h (100 = growth as untreated, 0 = no growth, -100 = all killed)). Conditions: 10 µM unless noted.
For `O=[N+]([O-])c1cccc(-c2nnc3c(/C=C/c4ccc(F)cc4)nc4ccccc4n23)c1`, the growth was 92.7% (inactive). `Cc1ccc(C(=O)Nc2ccc(-n3ccnc3)c(C(F)(F)F)c2)cc1C#Cc1cnc2cccnn12` was tested, and the growth was -19.6% (active). For `Cn1cc(-c2nc(N)nnc2-c2c[nH]c3ccccc23)c2cc(Br)cnc21`, the growth was 4.17% (active). With `COc1ccc(-n2c(SCC(=O)NNS(=O)(=O)c3ccccc3)nc3ccc(Cl)cc3c2=O)cc1` the growth was 107% (inactive). In the case of `COc1ccc(-c2nc3ccccc3n2CC(=O)N=Nc2c(O)[nH]c3ccc(OC)cc23)cc1`, the growth is reported as 37.6% (inactive). With `O=C(Nc1ccc(-c2ccc3c(c2)NC(=O)/C3=C\c2ccc[nH]2)cc1)Nc1cccc(Cl)c1` the growth was 10.6% (inactive). With `O=C(N/N=C/c1ccc(Cl)o1)c1[nH]c2ccc(Br)cc2c1-c1ccccc1` the growth was -42.4% (active). With `COc1ccc(-c2nc3cc(C)ccc3n2CC(=O)N=Nc2c(O)[nH]c3ccc(OC)cc23)cc1` the growth was -62.1% (active). With `S=c1c2ccccc2nc2n1CCc1c-2[nH]c2ccccc12` the growth was 98% (inactive). With `O=C(N/N=C/c1c[nH]c2ccccc12)Nc1ccc(F)c(Cl)c1` the growth was 15.9% (inactive). `COc1ccc(N=Nc2c(N)nn3c(-c4ccc(F)cc4)ccnc23)cc1` was tested, and the growth was 95.3% (inactive). With `COc1cc2c(c(OC)c1OC)C(=O)CC(c1cccc(NC(=O)c3cc(NC(=O)[C@H](C)N)ccc3Cl)c1)O2` (some centres undefined) the growth was 2.28% (active). With `CCOc1ccc(-c2c(C#N)c(-c3ccc(Cl)cc3)nc3n[nH]c(-c4ccc(Cl)cc4)c23)cc1OC` the growth was 4.06% (active). For `CC(C)(C)c1cc(/C=C2\S/C(=N/c3ncn[nH]3)NC2=O)cc(C(C)(C)C)c1O`, the growth was 6.76% (active). For `CS(=O)(=O)Nc1cccc(-n2cnc3cc(-c4ccc(O)cc4)ccc32)c1`, the growth was 7.73% (active). `Cc1cc(N=C2NC(=O)/C(=C/c3cc(C(C)(C)C)c(O)c(C(C)(C)C)c3)S2)n[nH]1` was tested, and the growth was 5.2% (active). In the case of `Cn1cc(-c2cc(N)n3nc(-c4cn(C)c5ncc(Br)cc45)cc3n2)c2cc(Br)cnc21`, the growth is reported as -71.2% (active). In the case of `CN(CCO)c1oc(-c2ccccc2)nc1[P+](c1ccccc1)(c1ccccc1)c1ccccc1`, the growth is reported as -33.1% (active). With `COc1cc2cc(C(=O)N3C[C@@H](CCl)c4c3cc(OC(=O)N(C)CCSSCCN3CCOCC3)c3ccccc43)[nH]c2c(OC)c1OC` the growth was -39.6% (active). `COc1ccc(NCc2cn(-c3ccc(C(=O)O)cc3)nc2-c2ccc(F)cc2)cc1C(F)(F)F` was tested, and the growth was 49.9% (inactive). For `S=C(NCCc1ccccc1)Nc1ccc(OCc2nc3ccccc3[nH]2)cc1`, the growth was 100% (inactive). `Cc1oc(-c2ccccc2)nc1CN[C@@H]1C[C@@H]2C[C@H]([C@H]1C)C2(C)C` was tested, and the growth was -23.7% (active). For `COc1cnc2c(c1)C(=O)c1c-2n(CCCNCCO)c(=O)c2cc(OC)c(OC)cc12`, the growth was 61.3% (inactive). In the case of `Cc1cc(Cl)ccc1NC(=O)Nc1ccc(-c2ccc3c(c2)NC(=O)/C3=C\c2ccc[nH]2)cc1`, the growth is reported as 78.9% (inactive). With `CC1=C(C(=O)OCc2ccccc2)C(c2ccc(-n3cncn3)cc2)n2c(nc3ccccc32)N1` (centres undefined) the growth was 8.84% (active). `COc1sc(/C=N/NC(=O)c2[nH]c3ccc(Br)cc3c2-c2ccccc2)cc1Cl` was tested, and the growth was -42.8% (active). `FC(F)(F)c1cc2c(Cl)ncnc2n1CCN1CCCCC1` was tested, and the growth was -13.5% (active). For `O=C(N/N=C/c1ccc(B(O)O)o1)c1[nH]c2ccc(Br)cc2c1-c1ccccc1`, the growth was -29.3% (active). For `Cc1ccc2c(c1)C(=O)/C(=C/c1ccc([N+](=O)[O-])cc1)S2`, the growth was 107% (inactive). For `O=S(=O)(c1nc(-c2ccc(Br)cc2)oc1-c1ccc(Cl)cc1)N1CCCC(O)C1` (centres undefined), the growth was 31.4% (inactive). `CN(C)CCNC(=O)OCCCCOc1cc(O)c2c(=O)cc(-c3ccccc3)oc2c1` was tested, and the growth was -61.6% (active). With `CCOc1ccccc1[C@H]1C(C(=O)c2ccc(Cl)cc2)C2(N[C@@H]1c1ccccc1)C(=O)Nc1ccc(Br)cc12` (some centres undefined) the growth was -18.4% (active). With `O=c1oc2ccc(-c3ccc(F)cc3F)cc2c(=O)n1-c1ccc(F)c(Cl)c1` the growth was -40.3% (active). `Cc1ccc(S(=O)(=O)N2CCN(S(=O)(=O)c3oc(-c4ccccc4)nc3C#N)CC2)cc1` was tested, and the growth was 69.4% (inactive). For `O=C1CCCc2cc(OCC(=O)N3CCCCC3)ccc2N1`, the growth was 91.9% (inactive). `C=CCSc1nnc(-c2c(C)nc3sccn23)o1` was tested, and the growth was 119% (inactive). In the case of `CCCCCCCOc1ccc(S(=O)(=O)Nc2ccc(C)c(F)c2C(=O)O)cc1`, the growth is reported as 89.8% (inactive). In the case of `COc1ccc2[nH]cc(-c3nc(N)nnc3-c3cn(C)c4ncccc34)c2c1`, the growth is reported as 15.1% (inactive). For `CCCCCCCS(=O)(=O)N1CCCC(C(=O)Nc2nc3ccc(NC(=O)c4ccc(F)c(OC)c4F)cc3s2)C1` (centres undefined), the growth was 66.7% (inactive).
